Source: PubChem BioAssay
Hits are enriched below; roughly 2.9% of the tested compounds scored in any of these assays.
CRFR2-BP ag – CRF-BP/CRF-R2 complex agonism. AID 588473. HEK293 CRF-R2/CRF-BP, calcium dye fluorescence (FLIPR); percent of saturating CRF peptide response. 350,000 tested, 0.46% active. activation, % at 13.2 µM;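 active means activation of at least 50%, plus an integration ratio under a set limit after plate pattern correction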;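 further: plate controls were neutral control wells without compound for no effect and CRF at EC100 for full effect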
CRFBP-R2 block – antagonists of CRF-binding protein/CRF-R2 receptor complex; HEK293 CRF-R2/CRF-BP, CRF-induced calcium fluorescence; inhibition, % at 11.8 µM; 350,000 tested, 0.59% active; AID 588475;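 active means inhibition of the ligand-induced calcium signal above about 50% at the single tested concentration, limit read from the data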
MEKK2 WT-MEK5 – raises or lowers MEK5 binding to wildtype human MEKK2 PB1 domain | binding response (% of control), % at 10 µM | bead flow cytometry, Alexa488-MEK5 binding to MEKK2 WT; actives lie on both sides | 290,000 tested, 1.1% active | AID 1531; in the data active means binding response below about 67% or above about 130%
ABCB6 inh MLPCN – inhibitors of human ABC transporter ABCB6; K562-ABCB6 porphyrin accumulation, flow cytometry, 1 h; hits give low values; AID 602162; fluorescence ratio to DMSO, % at 10 µM; Q9NP58; 360,000 tested, 0.19% active;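 active means fluorescence ratio to DMSO below 75%, the collection mean minus 3 SD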;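 further: signal is porphyrin accumulated inside mitochondria; 100% equals median channel fluorescence of DMSO control wells; lower ratio means ABCB6 inhibition with less porphyrin fluorescence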
MEKK2 mut-MEK5 – signal of MEK5 binding to mutant human MEKK2 PB1 domain. bead flow cytometry, Alexa488-MEK5 binding to MEKK2 mutant. AID 1530. percent response, % at 10 µM. 290,000 tested, 0.35% active; in the data active means percent response above about 24%, passing the limit was not always enough
MEKK3 PB1 HTS – MEKK3-MEK5 PB1 interaction, increase or decrease. Q99759. bead-based flow cytometry, Alexa488-MEK5 binding to MEKK3; actives lie on both sides; 0 = blocked by unlabeled MEK5, 100 = vehicle. binding response (% of control), % at 10 µM. 290,000 tested, 1.4% active;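 active means binding response more than 3 SD above or below the average of its plate-row segment, actives on both sides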;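 further: Alexa488 bead fluorescence after subtracting the streptavidin-only scavenger bead signal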
MEKK2wt confirm – raises or lowers MEK5 binding to wildtype human MEKK2, retest; shares compounds with MEKK3 PB1 HTS; bead flow cytometry, Alexa488-MEK5 binding to MEKK2 WT; actives lie on both sides; binding response (% of control), % at 10 µM; 5,900 tested, 2.4% active; in the data active means binding response below about 16% or above about 210%; inactive means in between
MEKK2mut-MEK5 – signal of MEK5 binding to mutant human MEKK2, retest | shares compounds with MEKK3 PB1 HTS | 5,900 tested, 2% active | bead flow cytometry, Alexa488-MEK5 binding to MEKK2 mutant | percent response, % at 10 µM; in the data active means percent response mostly above about 71%, no sharp cut-off; inactive means mostly below about 38%;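 further: higher means compound restores mutant binding toward wildtype level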
MEKK3 confirm – MEKK3-MEK5 PB1 inhibition, single concentration confirmation; shares compounds with MEKK3 PB1 HTS; bead flow cytometry, Alexa488-MEK5 binding to MEKK3; hits give low values; binding response (% of control), % at 10 µM; 5,900 tested, 1.8% active; AID 1894;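 active means binding response below 72% of control, or above a set upper limit, though filed actives all read lower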;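 further: 100% = DMSO only wells and 0% = binding blocked by excess unlabeled MEK5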
Numbers without * were called inactive; · = no result shown; [ ] = dose if it differs, or a comment.

SMILES | CRFR2-BP ag | CRFBP-R2 block | MEKK2 WT-MEK5 | ABCB6 inh MLPCN | MEKK2 mut-MEK5 | MEKK3 PB1 HTS | MEKK2wt confirm | MEKK2mut-MEK5 | MEKK3 confirm
Cc1ccc(NC(=S)NCC2CCCO2)cc1 (stereo not given) | -3 | -12 | 100 | 175 | 10 | 102 | · | · | ·
COc1ccc2cc3cc(C(=O)Nc4ccccc4N4CCN(C)CC4)oc3nc2c1 | 0 | -10 | 173* | 87 | 21 | 113 | 158 | 33 | 110
O=C(COC(=O)c1ccc(Cl)nc1)NCCc1ccccc1 | 0 | 0 | · | 93 | · | · | · | · | ·
Cc1nn(Cc2ccc(Cl)cc2)c(C)c1NC(=O)Cn1nc([N+](=O)[O-])c(Cl)c1C | 4 | 17 | 99 | 196 | -4 | 98 | · | · | ·
O=[N+]([O-])c1cc(S(=O)(=O)N2CCOCC2)ccc1OCc1ccccc1C(F)(F)F | 0 | 0 | · | 96 | · | · | · | · | ·
Cc1cc(-c2ccc(Cl)cc2)n2ncnc2n1 | -2 | 4 | 59 | 98 | -39 | 50*[inhibitor] | 101 | -3 | 95
Oc1ccc(/C=N/Nc2nccnc2Cl)cc1 | 0 | 16 | 121 | 99 | 7 | 126* | 99 | 2 | 104
COc1ccc(S(=O)(=O)N2CCCCCC2)cc1NC(=O)Cc1cc(OC)c(OC)c(OC)c1 | -2 | 7 | 102 | 102 | 1 | 102 | · | · | ·
O=C(Cn1c(C(F)(F)F)nc2ccccc21)OCC(=O)c1c[nH]c2ccccc12 | 1 | -54 | 63*[inhibitor] | 112 | 10 | 101 | 96 | 1 | 97
CC1CCCC(NC(=O)COC(=O)/C=C/c2ccc(F)cc2)C1C (stereo not given) | 0 | 5 | · | 100 | · | · | · | · | ·
CN(Cc1ccc(C#CCCO)cc1)CC1CCCN(CCc2ccc(Cl)cc2)C1 (stereo not given) | 8 | -8 | 154* | 101 | 21 | 110 | 121 | 20 | 100
[O-]/C(=C(\C(=S)Nc1ccc(SC(F)F)cc1)[n+]1ccccc1)c1cc(Cl)ccc1Cl | 2 | 14 | 58*[inhibitor] | 97 | -5 | 102 | 97 | -4 | 103
CCOc1cccc(NC(=O)C2CCCN(S(=O)(=O)c3ccc(-n4cnnn4)cc3)C2)c1 (stereo not given) | -2 | 26 | 101 | 98 | -1 | 108 | · | · | ·
CCC(C)[C@H](NC(=O)[C@@H]1CSC2c3ccccc3C(=O)N21)C(=O)NCc1ccco1 (stereo not given in full) | -3 | 5 | 94 | 95 | -6 | 99 | · | · | ·
C[C@@H]1COC(=O)[C@@H](CC(=O)OC(C)(C)C)C/C=C\C[C@@H](CC(=O)NCCO)C(=O)N1 | -1 | -2 | · | 100 | · | · | · | · | ·
COc1ccccc1N(CC(=O)NCc1ccccc1)S(=O)(=O)c1cccs1 | -2 | 9 | · | 99 | · | · | · | · | ·
C=CCC(O)(CC=C)CNC(=O)C1CCC(=O)N(CCCc2ccccc2)C1 (stereo not given) | 0 | 9 | 108 | 97 | 6 | 102 | · | · | ·
CN(C(=O)C1CCCCC1)C1CCS(=O)(=O)C1 (stereo not given) | -4 | 13 | · | 100 | · | · | · | · | ·
CCS(=O)(=O)N1N=C(c2cccs2)CC1c1cc2cc(C)ccc2nc1Cl (stereo not given) | 4 | 4 | -9.0*[inhibitor] | 109 | 5 | 96 | 93 | -9 | 101
CCOC(=O)C(NC(=O)Nc1ccc(Cl)cn1)(Oc1ccc(F)cc1)C(F)(F)F (stereo not given) | 0 | 11 | 103 | 108 | 3 | 152* | 107 | 11 | 105
C/C(=N\NC(=O)c1ccc2c(c1)OCO2)c1ccc(NC(=O)CCCC(=O)O)cc1 | 3 | 9 | 97 | 85 | -4 | 98 | · | · | ·
OCCNc1nc(Nc2ccccc2)nc2ccccc12 | 0 | -7 | 110 | 103 | 3 | 110 | · | · | ·
O=C(Nc1ccc(F)c(Cl)c1)Nc1csc2ccccc12 | 2 | 13 | 191* | 94 | 34 | 104 | 164 | 26 | 107
